Measurements published in PubChem BioAssay (EPA / NIEHS).
Active and inactive are the calls of the source. Rule for the calls: active = hit-call score of the fitted dose curve at least 0.9, where 1 is the maximum; inactive = score below 0.9.

Experiment: CCTE_Shafer_MEA_acute_interburst_interval_mean: CCTE's Neural Acute Assay for Mean Interburst Interval, Shafer Lab (AID 2284016);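 note: percent change of mean interburst interval versus each well's own pre-dose baseline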
Protocol: CCTE_Shafer_MEA_acute assay is conducted using Axion Biosystems 48 well microelectrode array (MEA) plates and Maestro recording system. Each well of the MEA plate contains a grid of 16 microelectrodes embedded in the culture surface. Electrically active cells, such as neurons, can be cultured over the electrodes, and electrical activity in these cells can be recorded extracellularly. The spontaneous firing of neurons is captured from each electrode on a microsecond timescale providing both temporally and spatially precise data. […] The CCTE_Shafer_MEA_acute assay uses primary cultures of rat cortical neurons. As these cultures mature over time, neural networks develop functional activity and form cohesive networks in which electrical activity can be highly coordinated. Baseline 40-minute recordings are made on days post-plating 13 or 15, followed by a secondary 40-minute recording after chemical exposure.CCTE_Shafer_MEA_acute_interburst_interval_mean is a component of the CCTE_Shafer_MEA_acute assay. It measures the average time between the start of consecutive single-electrode bursts (temporally-clustered groups of action potential firing) during a recording in a microelectrode array (MEA) using Axion Biosystems Maestro 768 channel amplifier with the AxIS adaptive spike detector. The recordings before and after chemical treatment are used to calculate a percent change in the mean inter-burst interval in each well.Data from the assay component CCTE_Shafer_MEA_acute_interburst_interval_mean was analyzed into 1 assay endpoint. This assay endpoint, CCTE_Shafer_MEA_acute_interburst_interval_mean, was analyzed in the negative analysis fitting direction relative to DMSO as the negative control and baseline of activity. Using a type of functional reporter, gain or loss-of-signal activity can be used to understand electrical activity.
Spontaneous activity in the cortical cultures was recorded using an Axion Biosystems Maestro 768 channel amplifier and Axion Integrated Studios (AxIS) v1.8 (or later) software. The amplifier recorded from all channels simultaneously (gain = 1200 x; sampling rate = 12.5 kHz/channel): raw signals were filtered with a Butterworth band-pass filter (300-5000 Hz), which filters out slower local field potentials leaving only fast potentials, i.e., "spikes", arising from extracellular currents associated with action potentials (Pine 2006; Wheeler and Nam 2011). On-line spike detection of filtered signals was conducted with the AxIS adaptive spike detector, using a threshold of 8x the root mean squared (rms) noise on each channel. Any electrodes with rms noise levels greater than 5 uV were grounded (e.g., no data were recorded). Once grounded, an electrode was grounded for the duration of the experiment. All recordings were conducted at 37 C. Wells were deemed usable if on the day of the exposure >/= 10 electrodes were active (defined as >/= 5 spikes/min). On DIV 13 or 15, a minimum of three wells from one cortical culture preparation were treated with each compound (0.03-40 uM). Prior to recording baseline activity, each mwMEA plate was placed in the Maestro at 37 C and allowed to sit for 20 min while firing rates stabilized. Baseline activity (40 min) was recorded before the addition of each compound. An additional 40 min of spontaneous activity was recorded in the presence of each compound. Changes in network parameters relative to baseline were assessed following compound treatment.

Question: Which outcome does the source give for Cc1c(C(N)=O)cc([N+](=O)[O-])cc1[N+](=O)[O-] here?
Answer: inactive

Question: With CNCCC(Oc1ccc(C(F)(F)F)cc1)c1ccccc1 (stereo unspecified) as the molecule, how does the outcome read?
Answer: inactive

Question: For COc1ccc(C(=O)c2ccccc2O)c(O)c1, which outcome is on record?
Answer: inactive

Question: Which outcome does the source give for COc1cc(CNC(=O)CCCC/C=C/C(C)C)ccc1O here?
Answer: inactive

Question: Which outcome does the source give for C1CN(CCOCCN2CCOCC2)CCO1 here?
Answer: inactive

Question: With CN(C)Cc1cc(C(C)(C)C)c(O)c(C(C)(C)C)c1 as the molecule, how does the outcome read?
Answer: inactive

Question: For CN(C)C(=O)C(CCN1CCC(O)(c2ccc(Cl)cc2)CC1)(c1ccccc1)c1ccccc1, which outcome is on record?
Answer: inactive

Question: Which outcome does the source give for NC(N)=Nc1nc(CSCCC(N)=NS(N)(=O)=O)cs1 here?
Answer: inactive

Question: With CC1(C)S[C@@H]2[C@H](NC(=O)[C@H](N)c3ccccc3)C(=O)N2[C@H]1C(=O)O as the molecule, how does the AC50 read?
Answer: 1.61 µM (active)

Question: Which outcome does the source give for CC1(C)S[C@@H]2[C@H](NC(=O)[C@H](N)c3ccc(O)cc3)C(=O)N2[C@H]1C(=O)O here?
Answer: inactive

Question: With COc1ccccc1Oc1c(NS(=O)(=O)c2ccc(C(C)(C)C)cc2)nc(-c2ncccn2)nc1OCCO as the molecule, how does the AC50 read?
Answer: 5.33 µM (active)

Question: With CC[N+](CC)(CC(=O)Nc1c(C)cccc1C)Cc1ccccc1 (tested in a mixture with another compound) as the molecule, how does the outcome read?
Answer: inactive

Question: With O=[N+]([O-])c1cc(S(=O)(=O)Nc2ccccc2)ccc1Nc1ccccc1 as the molecule, how does the outcome read?
Answer: inactive

Question: Which AC50 does the source give for CN(C)CCC(c1ccc(Cl)cc1)c1ccccn1 (stereo unspecified) here?
Answer: 23.9 µM (active)

Question: With CC(C)C1OCCN1CCOC(=O)NCCCCCCNC(=O)OCCN1CCOC1C(C)C (stereo unspecified) as the molecule, how does the outcome read?
Answer: inactive

Question: For CCC[Si](OC(C)=O)(OC(C)=O)OC(C)=O, which outcome is on record?
Answer: inactive
